Laboratory results taken from PubChem BioAssay (NCI).
About 83,000 compounds went through this panel and 20% of them were active in at least one assay; those are over-represented in the sample as a whole.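 Interpretation: 100, growth as untreated; towards 0, rising growth inhibition; 0, no net growth; 0 to -100, cell death. Compounds scoring below 10 were considered active.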 Values without a mark were called inactive. Active and inactive are the calls of the source.

Tests used:
Assay in all cases: NCI-60 one-dose screen, 48 h (100 = growth as untreated, 0 = no growth, -100 = all killed)
Details in all cases: 10 µM
786-0 renal = test system: 786-0 renal
MALME-3M melanoma = test system: MALME-3M melanoma
MDA-MB-231 breast = test system: MDA-MB-231 breast
SF-268 CNS = test system: SF-268 CNS
SF-295 CNS = test system: SF-295 CNS
UACC-257 melanoma = test system: UACC-257 melanoma
SK-MEL-28 melanoma = test system: SK-MEL-28 melanoma
EKVX NSCLC = test system: EKVX NSCLC
UO-31 renal = test system: UO-31 renal
TK-10 renal = test system: TK-10 renal
ACHN renal = test system: ACHN renal
CAKI-1 renal = test system: CAKI-1 renal
A498 renal = test system: A498 renal
OVCAR-8 ovarian = test system: OVCAR-8 ovarian
OVCAR-5 ovarian = test system: OVCAR-5 ovarian
OVCAR-3 ovarian = test system: OVCAR-3 ovarian
HS 578T breast = test system: HS 578T breast
BT-549 breast = test system: BT-549 breast
MDA-MB-435 melanoma = test system: MDA-MB-435 melanoma
SW-620 colon = test system: SW-620 colon

SMILES	growth (786-0 renal)	growth (MALME-3M melanoma)	growth (MDA-MB-231 breast)	growth (SF-268 CNS)	growth (SF-295 CNS)	growth (UACC-257 melanoma)	growth (SK-MEL-28 melanoma)	growth (EKVX NSCLC)	growth (UO-31 renal)	growth (TK-10 renal)	growth (ACHN renal)	growth (CAKI-1 renal)	growth (A498 renal)	growth (OVCAR-8 ovarian)	growth (OVCAR-5 ovarian)	growth (OVCAR-3 ovarian)	growth (HS 578T breast)	growth (BT-549 breast)	growth (MDA-MB-435 melanoma)	growth (SW-620 colon)
COc1ccc(Cc2nn(CC(=O)N/N=C/c3ccc([N+](=O)[O-])cc3)c(=O)c3c(C)noc23)cc1	26.3%	53%	61.2%	77.7%	92.7%	92.8%	80.3%	86.6%	63%	101%	47.7%	53.2%	111%	56.6%	90.2%	45.1%	48.8%	87.4%	71.7%	60.9%
COc1cc(C2CC(c3ccccc3)=Nc3c(N)nc(N)nc3N2)ccc1Oc1nc(NCCO)nc(N2CCOCC2)n1 (stereo not given)	89.2%	93.3%	97.1%	88.8%	105%	101%	100%	97.6%	94.2%	110%	103%	93.9%	113%	102%	107%	109%	78.9%	92.6%	102%	107%
COc1cc2oc(-c3cccc(C(=O)Nc4ccc(Cl)cc4)c3)cc(=O)c2c(OCCNC(=O)[C@@H](N)CO)c1OC	48.4%	-56.9% (active)	3.78% (active)	69.9%	99.4%	-67.8% (active)	-74.9% (active)	54.7%	91.1%	138%	99.4%	45.9%	177%	26.3%	60.9%	89.5%	53.8%	58.9%	15.7%	-37.7% (active)
Fc1ccc(-c2csc(Nc3cccc(Nc4nc(-c5ccc(F)cc5)cs4)c3)n2)cc1	68.8%	83%	64.6%	57.9%	90.4%	74.6%	76.4%	39.8%	31.3%	94.5%	51.8%	46.4%	78.3%	67.9%	65.5%	57.5%	69.3%	64%	63.1%	70.3%
O=C(c1ccccc1)c1ccc2nc(-c3ccccc3Br)[nH]c2c1	-89.9% (active)	-68.4% (active)	-8.52% (active)	-2.6% (active)	11.2%	-59.1% (active)	-26.7% (active)	-76.8% (active)	-99.1% (active)	-77.7% (active)	-98.2% (active)	-92.8% (active)	9.77% (active)	12.6%	-65.8% (active)	-80.3% (active)	29%	-76.4% (active)	-21% (active)	-17.9% (active)
O=C(CN1CCN(c2ncnc3c2cnn3-c2ccccc2)CC1)Nc1ccc(Cl)cc1	40.4%	-56.2% (active)	63.3%	44.3%	80.3%	49.9%	72.8%	45%	-60.5% (active)	97.3%	-80.7% (active)	-39.7% (active)	78.7%	56.6%	85.6%	51.8%	64.6%	39.1%	47%	78.4%
CC1(C)CC[C@]2(C(=O)O)CC[C@]3(C)C(=CCC4[C@@]5(C)C[C@@H](O)[C@@H]6OC(c7cccc(F)c7)OC[C@@]6(C)C5CC[C@]43C)C2C1 (stereo not given in full)	59.3%	70%	60.7%	55.6%	42.7%	67.8%	66%	19.2%	34.2%	32.4%	17.6%	49%	78.7%	31.7%	73.2%	37.9%	66.4%	39%	58.1%	31%
